Experimental data as given in the OligoGym collection.

Biological target: FAM117A
Assay: pooled miR-30 sensor sort-seq; sequence = guide strand
Details: shRNA
Note: reference of the scale not given here.

| Sequence | sensor-assay potency score (higher = more potent) |
| --- | --- |
| TCACCTTCTAGCTCTTGCCAGG | -1.11 |
| AACTCGAACATTAACATTCTTC | -0.482 |
| TTCTTCAAACACACGCACTTTC | -0.795 |
| TTGAAATGGACTTTGTTCTTGT | 1.01 |
| TACACACTGACTTTTCTGGGGC | 0.0109 |
| TTGTCATTGGTGCAGCAGGTGA | -1.77 |
| TGTAGCTATGATTAGGTCGAGG | -1.12 |
| TATACAAACTTCAAACAGCTGC | -0.329 |
| TTAACATTCTTCAATTTTGTGT | -0.138 |
| TTTTCTAATCCATCCAGCCCTG | -0.672 |
| AAATAGAGTCTCTACATCGATA | -1.34 |

Biological target: FAM127A
Assay: as above
Details: shRNA

| Sequence | sensor-assay potency score (higher = more potent) |
| --- | --- |
| TCGGTATCGCCGTCAAACGTCT | -1.19 |
| TGTAGGAGCCCGTCTGCACGAT | -1.04 |
| AAAGACTCGCTTCATCTCGGCC | -1.07 |
| ATTGAGGAGGGGGCTCTCCTTC | -1.52 |
| TATCGCCGTCAAACGTCTCGGG | -0.476 |
| TCGCCGTCAAACGTCTCGGGAA | -1.08 |
| TTCATCTCGGCCAGAAAGCCCC | -0.891 |
| ATCGCCGTCAAACGTCTCGGGA | -1.14 |
| TCGGTCGGTATCGCCGTCAAAC | -1.87 |
| ATCTCGGCCAGAAAGCCCCGGT | -0.915 |
| TCGCTGGAGAACGTGTTCTCGT | -1.32 |

Biological target: FAM134A
Assay: as above
Details: shRNA

| Sequence | sensor-assay potency score (higher = more potent) |
| --- | --- |
| TTTCTTCACATCCACCACTGGG | -0.774 |
| TTCTTGGTCTGACTGTACCAGA | -0.779 |
| TACCAGAGAATGGATGTCGGGC | -0.337 |
| AAGAGTGTAACTACTGGCCTGA | 0.464 |
| TATTTTTCAAGTCAACACCTGC | -0.352 |
| TTCAAGTCAACACCTGCACAGA | -0.356 |
| AACAGCAACACTCCTAGCCAGG | -1.64 |
| TGAATCTGGAAGGTGAGCCAGC | -0.0919 |
| TAAGAGTGTAACTACTGGCCTG | -0.0872 |
| TTCTTCACATCCACCACTGGGG | -0.152 |
| TTGGCTTCTGCCTTCATGCTGT | 0.471 |
| TACACAGACTACAGTGACCTAA | -0.201 |

Biological target: FAM151A
Assay: as above
Details: shRNA

| Sequence | sensor-assay potency score (higher = more potent) |
| --- | --- |
| TAGACTTGGTGGACAGCAGTGT | 0.813 |
| AAAGATGTCATAGTAGACTTGG | 0.264 |
| TTTGCCTTCCTCTGTCAGCTGC | 0.237 |
| TGTCATAGTAGACTTGGTGGAC | 0.221 |
| TACATTGACGTCAGCCTCCAGG | -0.38 |
| TTGTGCTCCACTGTGACGGTGG | 0.185 |
